About 83,000 compounds went through this panel and 20% of them were active in at least one assay; those are over-represented in the sample as a whole.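 Each cell line was grown in a 96-well plate and treated with one concentration of compound for 48 hours. Values below 10 were considered active.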 A number with no mark means an inactive call. The source made the active and inactive calls.

The subject of this experiment is MDA-MB-468 breast. In words: NCI-60 one-dose screen, 48 h (100 = growth as untreated, 0 = no growth, -100 = all killed). The note with it: 10 µM unless noted.
Consider `CC(=O)/C(=C/c1ccc(Cl)cc1)C(=O)c1ccccc1`, for which the growth is 96.9%.
Regarding `Cc1ccc(-c2ccc(/C=C(\C#N)c3nc(-c4ccco4)cs3)o2)cc1`, the growth is -45.8% (active).
Then `Cn1cc(-c2csc(-c3cn(CCN)c4ccc(F)cc34)n2)c2cccnc21`, with 20.2%; and `O=C(c1ccncc1)N1N=C(c2ccc(Cl)cc2)CC1c1c[nH]c2ccccc12` (stereo not given), with 102%; and `CCOC(=O)c1cnc2c(OC)ccc(OC)c2c1Cl`, with 113%.
Then `O=C(/C=C/c1ccc(C(F)(F)F)cc1)c1ccc(Nc2nc(NCCO)nc(Nc3ccc(Cl)cc3)n2)cc1`, with 69.4%.
Take `CN(C)C/C=C/C(=O)Nc1cc2c(Nc3ccc(F)c(Cl)c3)ncnc2cc1O[C@H]1CCOC1`: the growth is -40.5% (active).
Under `O=C(CCCSc1nc(-c2ccccc2)cc(-c2ccc(Cl)cc2)n1)NO` stands -43.9% (active); under `Cc1ccccc1N1C(c2ccccc2)=NNC12C=CC(=O)C=C2Cl` (stereo not given), 109%; under `COc1cc2cc(Oc3ccc(NC(=O)Nc4ccc(F)c(C(F)(F)F)c4)cc3)c(C)nc2cc1OCCN(C)C`, 93.4%.
Under `CCCN1C2CCC1/C(=C\c1ccc(OC)cc1)C(=O)/C2=C/c1ccc(OC)cc1` stands 55.9%; under `O=C(CSc1nc(-c2ccccc2)cc(=O)[nH]1)Nc1nc(-c2ccccc2)cs1`, 96.6%; under `Cc1cccc(CC(=O)c2ccccc2)n1`, 92.8%.
Under `Cc1cc(Cc2ccccc2)c(O)c(Cc2ccccc2)c1` stands 95.8%; under `C/C(=N\Nc1cccc(Cl)n1)c1ccccn1`, -31.3% (active).
Turning to `NCCCNc1nc2ccccc2c2c(=O)c3cc(F)cc(Cl)c3sc12`, the growth is 73.4%.
As to `Oc1ccc(-c2nnc(SCc3ccc(O)c4ncccc34)n2-c2ccccc2)cc1`, the growth is -13.6% (active).
Then `Nc1ccc2[nH]c(-c3ccccc3)cc(=O)c2c1`, with 51%; and `O=C(OCCBr)c1ccc(Cl)c([N+](=O)[O-])c1`, with -79.8% (active); and `N#Cc1nc(-c2ccc(Cl)cc2)cc(-c2ccc(Nc3nc(N4CCCCC4)nc(N4CCCCC4)n3)cc2)c1N`, with 106%.
Then `CC(=O)Nc1ccc(/C=C2\SC(=S)N(/C=C(\C(C)=O)C(N)=O)C2=O)cc1`, with 108%; and `Nc1ncc(-c2cnn(C3CCNCC3)c2)cc1-c1nc2cc(Cl)ccc2o1`, with -94.3% (active).
Then `C#CCC#CCN1CCC[C@H]1C(=O)NCC(=O)OC`, with 99.1%; and `NC1=CC(=O)C(=O)c2ccccc21`, with 86.8%.
Turning to `O=[N+]([O-])c1c(O)c(CNCCCO)cc(CNCCCO)c1O`, the growth is 108%.
Under `COc1ccc([C@@H]2c3[nH]c4ccccc4c3CC3C(=O)N(C4CCN(Cc5c(F)cccc5F)CC4)CC(=O)N32)c(OC)c1` (stereo not given in full) stands 40.6% [5.26 µM].
As for `C=C1C(=O)O[C@H]2[C@H]1CC/C(COC(=O)c1cc3cc(Cl)ccc3[nH]1)=C\CC[C@@]1(C)O[C@@H]21`, the growth was -59.6% (active).
Then `COC(=O)N[C@@H](C)CNc1nccc(-c2cn(C(C)C)nc2-c2cc(Cl)cc(NS(C)(=O)=O)c2F)n1`, with 99.4%.
Then `CC(C)(C)c1ccc(S(=O)(=O)O)s1`, with 109%; and `O=C(Nc1nc2ccc(OC(F)(F)F)cc2s1)c1ccc(F)cc1`, with 21.1%; and `O=C(c1ccc(Cl)cc1Cl)N1CCOCC1`, with 99.5%.
Then `O=C1OCC2=C1C(c1cccc(Cl)c1)c1cc3c(cc1N2CCO)CCC3` (stereo not given), with -9.35% (active).
`O=C(CCCCCCN1CC(=O)N2[C@@H](c3ccc(Cl)c(F)c3)c3[nH]c4ccccc4c3C[C@H]2C1=O)NO`: the growth is 85.5%.
Under `COc1ccc(/C=C/C(=O)c2ccc(NC(=O)CSc3nnc(-c4ccc(OC)cc4)n3-c3ccccc3)cc2)cc1` stands 106%; under `O=C(NCc1ccc(Cn2c(=O)sn(-c3ccccc3)c2=O)cc1)OCc1ccc2c(Br)cc(Br)c(O)c2n1`, -67.5% (active); under `CCN(CC)CCNc1ccc(Cl)cc1Cl`, 108%.
Under `CCC1(C(C)C)NC(=O)NC1=O` (stereo not given) stands 98.5%; under `CCOC(=O)c1c(Nc2ccccc2)nn2c(-c3ccc(Cl)cc3)ccnc12`, 65.1%.
Under `CC(=O)c1nn(-c2ccccc2)c(=Nc2ccccc2)cc1C` stands 91.9%; under `O=C(NN1C(=O)CSC1c1cccc([N+](=O)[O-])c1)c1ccc(NC(=O)c2ccccn2)cc1` (stereo not given), 98.8%.
